Holding throughout (experiment): NCI-60 one-dose screen, 48 h (100 = growth as untreated, 0 = no growth, -100 = all killed)
For one test, the system named is HCT-15 colon. The conditions noted are these: 10 µM unless noted.
The test system of the next test is HT29 colon. The conditions noted are these: 10 µM unless noted.
In the next test the test system is SNB-75 CNS. The conditions noted are these: 10 µM unless noted.
The test system of the next test is SNB-19 CNS. The conditions noted are these: 10 µM unless noted.
Another test concerns U251 CNS. The conditions noted are these: 10 µM unless noted.
For the next test, the system named is PC-3 prostate. The conditions noted are these: 10 µM unless noted.
A further test concerns SK-MEL-5 melanoma. Conditions: 10 µM unless noted.
In the next test the test system is UACC-62 melanoma. The conditions noted are these: 10 µM unless noted.
A further test concerns LOX IMVI melanoma. Conditions: 10 µM unless noted.
The next test relates to SK-MEL-28 melanoma. Conditions: 10 µM unless noted.
Another test has as its system SK-MEL-2 melanoma. The conditions noted are these: 10 µM unless noted.
The subject of another test is EKVX NSCLC. Conditions: 10 µM.
The test system of another test is SN12C renal. Conditions: 10 µM unless noted.
The next test relates to UO-31 renal. The conditions noted are these: 10 µM unless noted.
The test system of the next test is TK-10 renal. Conditions: 10 µM unless noted.
The subject of the next test is CAKI-1 renal. Conditions: 10 µM unless noted.
The test system of the next test is A498 renal. Conditions: 10 µM unless noted.
The test system of a further test is CCRF-CEM leukemia. The conditions noted are these: 10 µM.
Another test relates to MOLT-4 leukemia. Conditions: 10 µM unless noted.
The subject of the next test is ACHN renal. Conditions: 10 µM unless noted.

The panel holds about 83,000 compounds, 20% with a hit somewhere; the sample as a whole holds those more often.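 Cell lines were cultured in 96-well plates, exposed to a single compound concentration, and assessed for percent growth 48 hours later.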 Values without a mark were called inactive. The source made the active and inactive calls. Rule for the calls: active = growth percent below 10; inactive = the rest.

Here are results for eleven molecules from PubChem BioAssay (NCI).

On to `N=c1c2c(=O)n3c(nc2nc2sc4ccc(Cl)cc4n12)-c1ccccc1Sc1ccccc1-3`, for which the growth with HCT-15 colon was 13.6%; with HT29 colon it was 26.8%; in the test with SNB-75 CNS, 18.6%; in the test on SNB-19 CNS, 30.5%; in the test on U251 CNS, 24.7%; in the test on PC-3 prostate, 11.2%. The growth was -2.17% (active) with SK-MEL-5 melanoma; -26% (active) in the test with UACC-62 melanoma; 24.2% in the test with LOX IMVI melanoma; 29.3% with SK-MEL-28 melanoma; 7.77% (active) in the test on SK-MEL-2 melanoma; 9.46% (active) in the test with EKVX NSCLC. Further, the growth was 21.4% in the test with SN12C renal; -5.37% (active) in the test on UO-31 renal; 47% with TK-10 renal; 6.62% (active) in the test with CAKI-1 renal; 47.1% in the test with A498 renal; 12.5% with CCRF-CEM leukemia. The growth in the test on MOLT-4 leukemia was 8.17% (active).

Regarding `Nc1ccc(S(=O)(=O)Nc2cc(F)cc(F)c2)cc1`, the growth in the test with HCT-15 colon is 105%; in the test with HT29 colon it was 102%; in the test on SNB-75 CNS it was 92.8%; in the test with SNB-19 CNS, 104%; in the test with U251 CNS, 98.1%; in the test on PC-3 prostate, 109%. Further, the growth in the test with SK-MEL-5 melanoma is 106%; with UACC-62 melanoma, 88.3%; in the test on LOX IMVI melanoma, 91.5%; in the test with SK-MEL-28 melanoma it was 120%; with SK-MEL-2 melanoma, 94.5%; in the test on EKVX NSCLC it was 80.4%. The growth in the test on SN12C renal is 105%; with UO-31 renal it was 85.4%; in the test on ACHN renal it was 98.7%; in the test on CAKI-1 renal, 100%; with A498 renal, 95%; with CCRF-CEM leukemia, 93.4%. Moreover, the growth in the test with MOLT-4 leukemia is 72.7%.

On to `Clc1ccc(N/N=C(\c2ccccc2)c2ccccn2)nc1`, for which the growth in the test with HCT-15 colon was 17.9%; with HT29 colon, 19.3%; with SNB-75 CNS, 25.2%; in the test on SNB-19 CNS, 24.4%; in the test with U251 CNS it was 9.27% (active); in the test with PC-3 prostate it was 28.6%. In addition, the growth in the test with SK-MEL-5 melanoma is -36% (active); with UACC-62 melanoma, -18.3% (active); in the test on LOX IMVI melanoma, -1.02% (active); in the test on SK-MEL-28 melanoma, 25.4%; in the test on SK-MEL-2 melanoma, 36.4%; in the test on EKVX NSCLC, 15.2%. Besides, the growth is 15.7% with SN12C renal; 2.2% (active) in the test on UO-31 renal; 52.1% with TK-10 renal; 6.96% (active) in the test on CAKI-1 renal; -14.2% (active) in the test with A498 renal; 1.1% (active) in the test on CCRF-CEM leukemia. Besides, the growth with MOLT-4 leukemia was 2.34% (active).

Regarding `COC(=O)c1ccc2[nH]c(O)c(C(=Nc3ccc(N(C)C(=O)CN4CCN(C)CC4)cc3)c3cccc(OC)c3)c2c1`, the growth was 7.72% (active) in the test with HCT-15 colon; -2.16% (active) in the test on HT29 colon; -2.49% (active) in the test on SNB-75 CNS; 12.7% in the test with SNB-19 CNS; 11.7% in the test on U251 CNS; 20.3% with PC-3 prostate. Further, the growth in the test with SK-MEL-5 melanoma is 6.71% (active); in the test with UACC-62 melanoma it was 36.6%; in the test with LOX IMVI melanoma, 8.47% (active); with SK-MEL-28 melanoma, 19.5%; in the test with SK-MEL-2 melanoma, -0.0955% (active); with EKVX NSCLC, 38.7%. Further, the growth in the test on SN12C renal is 9.77% (active); in the test on UO-31 renal, 20.2%; in the test with TK-10 renal, 0.964% (active); in the test on CAKI-1 renal, 2.55% (active); in the test with A498 renal, -14.9% (active); in the test with CCRF-CEM leukemia it was 7.19% (active). Further, the growth in the test on MOLT-4 leukemia is -7.42% (active).

For `CCOC(=O)C1CCCN1C(=O)C1(NC(C)=O)CCCC1` (stereo unspecified), the growth is 106% in the test with HCT-15 colon; 124% in the test on HT29 colon; 95.7% in the test on SNB-75 CNS; 125% with SNB-19 CNS; 104% in the test with U251 CNS; 95.6% in the test with PC-3 prostate. Besides, the growth in the test with SK-MEL-5 melanoma is 109%; in the test on UACC-62 melanoma it was 121%; with LOX IMVI melanoma, 104%; in the test with SK-MEL-28 melanoma it was 114%; in the test on SK-MEL-2 melanoma it was 110%; in the test on EKVX NSCLC, 100%. Also, the growth was 118% with SN12C renal; 88.5% in the test with UO-31 renal; 117% in the test on ACHN renal; 97.4% in the test on CCRF-CEM leukemia; 116% in the test with MOLT-4 leukemia.

`COC1(OC)N=C(N)C2(C#N)C3(C(=O)Nc4ccccc43)C12C#N` (stereo unspecified): the growth in the test with HCT-15 colon is 83.8%; in the test with HT29 colon, 98.9%; with SNB-75 CNS, 66.5%; in the test on SNB-19 CNS, 108%; in the test on U251 CNS, 67.9%; with PC-3 prostate it was 87%. In addition, the growth with SK-MEL-5 melanoma is 81.8%; with UACC-62 melanoma, 47%; in the test on LOX IMVI melanoma it was 50.3%; in the test on SK-MEL-28 melanoma it was 103%; with SK-MEL-2 melanoma, 83.5%; in the test on EKVX NSCLC, 77.4%. Further, the growth in the test on SN12C renal was 93.8%; in the test on UO-31 renal, 52.9%; in the test on ACHN renal it was 67.3%; in the test with CAKI-1 renal it was 21.3%; in the test on A498 renal it was -9.49% (active); in the test with CCRF-CEM leukemia it was 77.8%. Further, in the test on MOLT-4 leukemia, the growth is 88.7%.

Consider `O=C(Cc1ccccc1[N+](=O)[O-])c1ccc2c(c1)OCO2`, for which the growth is 104% in the test on HCT-15 colon; 102% in the test on HT29 colon; 91.3% in the test on SNB-75 CNS; 97.7% with SNB-19 CNS; 98.8% in the test on U251 CNS; 96.8% in the test with PC-3 prostate. The growth in the test with SK-MEL-5 melanoma was 103%; with UACC-62 melanoma, 88.8%; in the test with LOX IMVI melanoma it was 96.9%; with SK-MEL-28 melanoma, 105%; in the test on SK-MEL-2 melanoma it was 99.4%; in the test on EKVX NSCLC it was 97.5%. For the same molecule, the growth in the test with SN12C renal is 96%; in the test with UO-31 renal, 80.1%; with ACHN renal, 103%; in the test with CAKI-1 renal it was 97.8%; in the test with A498 renal it was 77.9%; in the test with CCRF-CEM leukemia it was 76.3%. In the test on MOLT-4 leukemia, the growth was 86.6%.

Take `CCCNC(=O)Oc1ccc(/C(=C(/C)Cc2ccc(OC)cc2)c2ccc(OCCN3CCCC3)cc2)cc1`: the growth in the test with HCT-15 colon is 16.9%; in the test with HT29 colon, 0.741% (active); in the test with SNB-75 CNS it was 48.2%; in the test with SNB-19 CNS, 78.6%; in the test with U251 CNS, 48.6%; with PC-3 prostate, 56.4%. Further, the growth with SK-MEL-5 melanoma is 11.7%; in the test with UACC-62 melanoma it was 52.5%; in the test with LOX IMVI melanoma, 48.4%; with SK-MEL-28 melanoma, 55.8%; in the test with SK-MEL-2 melanoma, 98.8%; in the test with EKVX NSCLC it was 70.1%. Moreover, the growth is 71.3% in the test with SN12C renal; 50.3% with UO-31 renal; 83.4% in the test on TK-10 renal; 78.6% in the test with ACHN renal; 50.7% in the test on CCRF-CEM leukemia; 52.8% with MOLT-4 leukemia.

As for `COc1cc(/C=C/C(=O)c2ccc(F)cc2)ccc1OCCCCOc1cc2c(cc1OC)C(=O)N1CCCC1C=N2` (stereo unspecified), the growth with HCT-15 colon was -46.3% (active); in the test on HT29 colon, -49.3% (active); in the test on SNB-75 CNS, -8.01% (active); with SNB-19 CNS it was -35.3% (active); in the test with U251 CNS, -100% (active); in the test on PC-3 prostate, -38.3% (active). Moreover, the growth in the test on SK-MEL-5 melanoma was -99.7% (active); with UACC-62 melanoma, -86% (active); with LOX IMVI melanoma, -84.6% (active); with SK-MEL-28 melanoma, -42.1% (active); in the test with SK-MEL-2 melanoma, -24.6% (active); in the test on EKVX NSCLC, 8.29% (active). Moreover, the growth in the test with SN12C renal was -48.1% (active); in the test on UO-31 renal, -63% (active); with ACHN renal it was -85.9% (active); in the test on CAKI-1 renal, -14.2% (active); in the test on A498 renal, 7.77% (active); in the test with CCRF-CEM leukemia, -30.3% (active). In addition, the growth in the test on MOLT-4 leukemia is -19.4% (active).

On to `Cc1ccc(S(=O)(=O)NC(CCC(=O)Nc2ccccc2)C(=O)Nc2ccccc2)cc1` (stereo unspecified), for which the growth in the test on HCT-15 colon was 0.514% (active); with HT29 colon it was -14.5% (active); in the test on SNB-75 CNS, -24.9% (active); in the test with SNB-19 CNS, -3.81% (active); in the test on U251 CNS, -43.8% (active); in the test with PC-3 prostate it was -10.4% (active). Also, the growth with SK-MEL-5 melanoma is -65.5% (active); in the test on UACC-62 melanoma it was -45.6% (active); in the test on LOX IMVI melanoma it was -21.6% (active); in the test on SK-MEL-28 melanoma, -33.2% (active); in the test with SK-MEL-2 melanoma, -39.6% (active); with SN12C renal, 3.91% (active). Also, the growth with UO-31 renal was -16.3% (active); in the test with TK-10 renal, -12.9% (active); in the test with ACHN renal it was -50.7% (active); in the test with CAKI-1 renal it was 12%; with A498 renal, -20.7% (active); in the test with CCRF-CEM leukemia, 5.4% (active). The growth in the test with MOLT-4 leukemia was 8.8% (active).

`Oc1ccc(Br)cc1/C=N/NC(=S)NC12CC3CC(CC(C3)C1)C2`: the growth was 9.35% (active) with HCT-15 colon; -16.7% (active) with HT29 colon; 53.3% with SNB-75 CNS; 45.3% with SNB-19 CNS; 5.5% (active) in the test on U251 CNS; -19% (active) in the test on PC-3 prostate. Moreover, the growth in the test on SK-MEL-5 melanoma is 28.6%; in the test with UACC-62 melanoma, 30.1%; with LOX IMVI melanoma it was -76% (active); in the test with SK-MEL-28 melanoma, 51.2%; with SK-MEL-2 melanoma, 48.2%; with SN12C renal it was 20.1%. In addition, the growth was -2.23% (active) with UO-31 renal; 27.9% with TK-10 renal; 2.67% (active) in the test with ACHN renal; -35.3% (active) in the test with CAKI-1 renal; 53.3% in the test on A498 renal; -21.1% (active) in the test with CCRF-CEM leukemia. For the same molecule, the growth with MOLT-4 leukemia was 1.75% (active).
